Source: PubChem BioAssay (Tox21)
“And” between values parts separate entries of the source, which are not always exact repeats. Equal entries are not always repeated. Records with an inconclusive call do not appear. A call without a number means that no potency is given here. More than one record can exist for a structure, and the calls need not agree. The source made the active and inactive calls. The call rests on the fitted dose curve; in most records, active means well fitted curve in the direction sought with a large enough effect in the repeat runs; inconclusive means weak or mixed curves; inactive means no such curve, though single readings can be large; an effect the other way counts as inactive or inconclusive.

Test system: not listed separately
Test: qHTS assay to identify aromatase inhibitors - cell viability counter screen (AID 743084);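 further: cells stimulated with testosterone during compound exposure; nearly all actives have a fitted effect of over 55% in size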
Details: MCF-7 aro ERE viability, CellTiter-Fluor, 24 h; series mostly up to 70.3 µM; activity change, negative = cytotoxicity: at the top concentration
Potency means the concentration at half of the fitted maximal effect.

Question: For C#C[C@]1(O)CC[C@H]2[C@@H]3CCc4cc(O)ccc4[C@H]3CC[C@@]21C, which Potency is on record?
Answer: Its Potency is “inactive and 48.2 µM (active)”.

Question: With NC(=O)c1ccc([N+](=O)[O-])cc1Cl as the compound, how does the Potency read?
Answer: Its Potency is “inactive”.

Question: With C[C@]12CC[C@@H]3c4ccc(O)cc4CC[C@H]3[C@@H]1CCC2=O as the compound, how does the Potency read?
Answer: The Potency was “inactive”.

Question: For Cc1c(N(C)C)c(=O)n(-c2ccccc2)n1C, which Potency is on record?
Answer: Its Potency is “inactive”.

Question: With COc1ccc(C(=O)c2ccccc2)c(O)c1 as the compound, how does the Potency read?
Answer: The Potency was “inactive”.

Question: For NC(=O)OCC(COC(N)=O)c1ccccc1, which Potency is on record?
Answer: Its Potency is “inactive”.

Question: With COc1ccc(O)cc1 as the compound, how does the Potency read?
Answer: Its Potency is “inactive”.

Question: For CC(C)(C)CC(C)(C)c1ccc(O)c(-n2nc3ccccc3n2)c1, which Potency is on record?
Answer: The Potency was “inactive”.

Question: For C/C=C/c1ccc(O)c(OC)c1, which Potency is on record?
Answer: The Potency was “inactive”.

Molecular target: Aryl hydrocarbon receptor (Homo sapiens) (UniProt P35869)
Test: qHTS assay to identify small molecule that activate the aryl hydrocarbon receptor (AhR) signaling pathway (AID 743085); further: nearly all actives have a fitted effect of over 15% in size;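 on activation: HG2L7.5c1 human HepG2 liver cells with stably integrated DRE-driven firefly reporter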
Details: HepG2 AhR-luc (HG2L7.5c1), luciferase, 24 h; series mostly up to 70.3 µM; activation: at the top concentration
Summary of the method: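 Stably transfected human liver carcinoma cells (HG2L7.5c1; 20 DRE-firefly luciferase) were incubated 5 h, dosed, and kept 24 h at 37C. Agonism was scored from increased luciferase luminescence.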

Chain of Aryl hydrocarbon receptor (Homo sapiens) (P35869 whole entry, looked up): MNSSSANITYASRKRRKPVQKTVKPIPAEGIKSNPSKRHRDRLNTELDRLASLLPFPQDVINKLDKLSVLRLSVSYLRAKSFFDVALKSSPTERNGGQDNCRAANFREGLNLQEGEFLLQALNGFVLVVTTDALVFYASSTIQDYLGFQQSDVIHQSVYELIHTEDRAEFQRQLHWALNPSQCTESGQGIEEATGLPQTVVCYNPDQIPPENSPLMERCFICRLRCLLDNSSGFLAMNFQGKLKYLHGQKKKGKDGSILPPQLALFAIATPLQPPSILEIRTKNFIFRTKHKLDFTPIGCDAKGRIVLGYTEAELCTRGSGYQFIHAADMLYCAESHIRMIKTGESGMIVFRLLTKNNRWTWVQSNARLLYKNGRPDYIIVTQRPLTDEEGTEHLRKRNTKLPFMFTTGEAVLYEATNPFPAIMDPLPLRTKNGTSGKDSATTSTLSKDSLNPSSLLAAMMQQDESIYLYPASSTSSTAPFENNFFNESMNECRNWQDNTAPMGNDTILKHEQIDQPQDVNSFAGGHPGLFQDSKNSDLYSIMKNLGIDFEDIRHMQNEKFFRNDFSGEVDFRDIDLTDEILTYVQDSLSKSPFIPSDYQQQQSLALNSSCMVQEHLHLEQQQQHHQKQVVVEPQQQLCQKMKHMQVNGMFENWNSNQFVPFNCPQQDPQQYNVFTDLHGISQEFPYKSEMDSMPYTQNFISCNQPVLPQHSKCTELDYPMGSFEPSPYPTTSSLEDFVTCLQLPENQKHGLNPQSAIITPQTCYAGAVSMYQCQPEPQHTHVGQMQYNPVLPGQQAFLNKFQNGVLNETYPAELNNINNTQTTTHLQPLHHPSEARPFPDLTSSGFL

Question: With CO[C@H]1C=CO[C@@]2(C)Oc3c(C)c(O)c4c(O)c(c(/C=N/N5CCN(C)CC5)c(O)c4c3C2=O)NC(=O)/C(C)=C\C=C[C@H](C)[C@H](O)[C@@H](C)[C@@H](O)[C@@H](C)[C@H](OC(C)=O)[C@@H]1C as the compound, how does the Potency read?
Answer: The Potency was “inactive”.

Question: For NC(=O)NO, which Potency is on record?
Answer: Its Potency is “inactive”.

Question: Which “activation” value does the source give for CC1=C(/C=C/C(C)=C/C=C/C(C)=C/C(=O)O)C(C)(C)CCC1 here?
Answer: Its value is 8.21% (inactive).

Question: For NCCNc1cccc2ccccc12, which Potency is on record?
Answer: The Potency was 29.8 µM (active) and 54.4 µM (active) and 66.9 µM (active).

Question: For NC(=O)N/N=C/c1ccc([N+](=O)[O-])o1, which Potency is on record?
Answer: Its Potency is “inactive and 19.3 µM (active)”.

Question: Which Potency does the source give for Cc1cccc(Nc2cc(Cl)nc(SCC(=O)O)n2)c1C here?
Answer: Its Potency is “inactive”.

Question: Which Potency does the source give for C[C@]12C[C@H](O)[C@H]3[C@@H](CCC4=CC(=O)CC[C@@]43C)[C@@H]1CC[C@@H]2C(=O)CO here?
Answer: Its Potency is “inactive”.
